This excerpt belongs to a sample that is enriched for hits.
DT40 TDP1 CPT: growth inhibition of DT40 Tdp1-/-;hTDP1 cells with camptothecin (screen for TDP1 inhibitors); Potency, µM (series often up to 46.2 µM), usual class: inhibitors; actives 12% (n = 420,000); chicken DT40 Tdp1-/-;hTDP1 cells + 20 nM CPT, ATP luminescence, 48 h; note: nearly all actives have a fitted effect of over 55% in size
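Cell growth measured by CellTiter-Glo luminescence after a minimum 48 h, 37 C compound exposure with 20 nM CPT in Tdp1-knockout DT40 cells stably expressing hTDP1, seeded 400/well; qHTS titration format.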
IL1B secr inh: inflammasome signaling inhibition, IL-1 beta readout; THP-1 LPS/ATP IL-1B secretion, AlphaLISA, 16 h; stronger effect = lower value; activity change, % at 57.5 µM; actives 4.7% (n = 360,000); AID 743279; in the data active = activity change below about -50%; inconclusive = mostly about -30% to -49%
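Secreted IL-1B measured by AlphaLISA bead assay after 16 h compound exposure of THP-1 cells; compounds (final up to 57.5 uM) added 1 h before LPS (250 ng/mL) and ATP (1.25 mM) stimulation; lower signal means less secretion.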
HT1080 IDH1KD tx: HT-1080 IDH1 knockdown cell toxicity (counter line); HT-1080 IDH1 knockdown viability, ATP luminescence, 48 h; AID 686971; Potency, µM (doses to about 46.1 µM), usual class: cytotoxic; actives 2% (n = 360,000)
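% activity derives from luminescence (CellTiter-Glo), normalised to DMSO and no-cell wells. HT-1080-IDH1KD cells, 750/well, had 48 h compound exposure at 37 °C.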
DT40 TDP1 no CPT: qHTS for Inhibitors of human tyrosyl-DNA phosphodiesterase 1 (TDP1): qHTS in cells in absence of CPT; Potency, µM (series often up to 46.2 µM), actives largely listed as inhibitors; DT40 Tdp1-/- hTDP1 cells, no CPT, ATP luminescence, 48 h; AID 686978, 2013; actives 15% (n = 420,000); note: nearly all actives have a fitted effect of over 55% in size
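Readout: luminescence from CellTiter-Glo after 30 min in the dark at RT. Cells: DT40 Tdp1-/- with stable hTDP1, 400/well. Exposure: compounds alone, ≥48 hr, 37 °C.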
12-LOX inh: blocks human arachidonate 12S-lipoxygenase; purified 12hLO, xylenol orange hydroperoxide absorbance; Potency, µM (titrated, usually from 108 µM), actives largely listed as inhibitors; actives 1.1% (n = 580,000)
Target sequence (P18054 whole entry, looked up): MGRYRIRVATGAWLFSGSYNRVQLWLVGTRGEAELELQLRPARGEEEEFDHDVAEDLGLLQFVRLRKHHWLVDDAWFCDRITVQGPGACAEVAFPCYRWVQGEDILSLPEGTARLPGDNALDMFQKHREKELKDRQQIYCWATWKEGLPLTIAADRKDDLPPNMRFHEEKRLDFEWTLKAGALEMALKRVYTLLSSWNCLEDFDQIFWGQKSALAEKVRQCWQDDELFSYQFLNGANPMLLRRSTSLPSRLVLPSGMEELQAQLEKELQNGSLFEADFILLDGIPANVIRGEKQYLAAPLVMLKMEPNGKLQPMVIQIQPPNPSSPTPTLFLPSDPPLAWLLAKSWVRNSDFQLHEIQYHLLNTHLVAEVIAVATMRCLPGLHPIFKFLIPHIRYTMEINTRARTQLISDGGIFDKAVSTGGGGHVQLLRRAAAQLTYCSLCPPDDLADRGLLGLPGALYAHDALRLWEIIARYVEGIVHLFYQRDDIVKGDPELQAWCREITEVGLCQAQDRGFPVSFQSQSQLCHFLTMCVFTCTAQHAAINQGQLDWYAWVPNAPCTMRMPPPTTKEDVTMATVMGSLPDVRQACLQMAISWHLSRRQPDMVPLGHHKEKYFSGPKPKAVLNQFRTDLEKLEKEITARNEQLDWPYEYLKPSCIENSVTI
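Hydroperoxide product was detected by ferrous iron/xylenol orange as the 573 to 405 nm absorbance ratio. Arachidonic acid at 40 uM (final) was turned over for 30 min at room temperature by 150 nM human 12hLO, pH 7.0 Hepes buffer, after 15 min compound preincubation.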
HT1080NT lethal: kills 2HG-producing HT-1080-NT fibrosarcoma cells. Potency, µM (top dose mostly 46.1 µM), actives largely listed as cytotoxic. HT-1080-NT fibrosarcoma viability, CellTiter-Glo ATP luminescence, 48 h. actives 1.6% (n = 360,000);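 note: NT is the 2HG producing partner of a matched IDH1 knockdown line; nearly all actives have a fitted effect of over 55% in size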
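Luminescent CellTiter-Glo readout after 48 hours of compound exposure at 37 degrees C defined viability of HT-1080-NT cells. Activity was normalized to DMSO wells and cell-free media wells; concentration-response curves were fitted and assigned curve classes.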
Each line names hits and unclear results; the compound was inactive in the other large screens. Unless noted, calls come from the whole dose curve; as a rule, active = well fitted curve in the direction sought with a large enough effect; inconclusive = small, poorly fitted or top-dose-only effect, or another doubt; inactive = no such curve, though single readings can be large; an effect the other way counts as inactive or inconclusive.

Cc1cc(/C=N/NC(N)=S)c(C)n1-c1ccc(Br)cc1	DT40 TDP1 CPT 2.91µM, HT1080 IDH1KD tx inconclusive, DT40 TDP1 no CPT 8.2µM, 12-LOX inh inconclusive, HT1080NT lethal inconclusive
COC(=O)c1cccc(Nc2nc3ccccc3nc2C)c1	DT40 TDP1 CPT 18µM, HT1080 IDH1KD tx inconclusive, DT40 TDP1 no CPT inconclusive
CCCCN1C(C(C)=O)=C(OC(=O)c2ccc(C)cc2)c2ccccc2S1(=O)=O	none (no result: DT40 TDP1 CPT, IL1B secr inh, HT1080 IDH1KD tx, DT40 TDP1 no CPT, HT1080NT lethal)
O=C(Nc1nc2ccccc2s1)c1cnccn1	DT40 TDP1 CPT inconclusive, HT1080 IDH1KD tx inconclusive, DT40 TDP1 no CPT inconclusive, HT1080NT lethal 2.8µM
O=C1CS(=O)(=O)C2(C(=O)N(Cc3ccccc3)c3ccccc32)N1c1ccc(F)c(Cl)c1 (stereo not drawn)	DT40 TDP1 no CPT inconclusive (no result: IL1B secr inh, HT1080 IDH1KD tx, HT1080NT lethal)
CCN1CCN(C(=O)C2CCN(Cc3nc(-c4cccc(Cl)c4)oc3C)CC2)CC1	DT40 TDP1 CPT 20.6µM, IL1B secr inh inconclusive, DT40 TDP1 no CPT 16.4µM, 12-LOX inh inconclusive
CCOCCCNC(=O)c1cc(Sc2cccc(Cl)c2)nc2ccccc12	DT40 TDP1 CPT inconclusive, DT40 TDP1 no CPT 15µM, 12-LOX inh inconclusive (no result: IL1B secr inh, HT1080 IDH1KD tx, HT1080NT lethal)
COc1ccc(NC(=O)C(C)n2nnc3sc(-c4ccccc4)cc3c2=O)cc1Cl (stereo not drawn)	DT40 TDP1 CPT 13µM, DT40 TDP1 no CPT 6.5µM, 12-LOX inh inconclusive (no result: IL1B secr inh, HT1080 IDH1KD tx, HT1080NT lethal)
COc1ccc(Cl)cc1-c1cc(C(=O)Nc2ccc(F)cc2)[nH]n1	DT40 TDP1 CPT inconclusive
CCCCCCCCN1C(=O)[C@H](CC(=O)N2CCOCC2)C[C@@]2(C(=O)OC)CCCCC=C12	DT40 TDP1 CPT 18µM, DT40 TDP1 no CPT 15µM
CCOc1cc(N2CCOCC2)c(OCC)cc1NC(C)C(=O)N1CCN(CC)CC1 (stereo not drawn)	12-LOX inh 3.16µM
CCc1cc(=O)oc2c(C)c(OCC(=O)NCc3ccncc3)ccc12	none (no result: DT40 TDP1 CPT, IL1B secr inh, HT1080 IDH1KD tx, DT40 TDP1 no CPT, HT1080NT lethal)
O=C(COc1ccc(NC(=O)C2CC2)cn1)NCc1cc(F)cc(F)c1	none (no result: DT40 TDP1 CPT, IL1B secr inh, HT1080 IDH1KD tx, DT40 TDP1 no CPT, HT1080NT lethal)
Cc1cc(C)nc(Nc2n[nH]c(COc3ccccc3)n2)n1	DT40 TDP1 CPT inconclusive, DT40 TDP1 no CPT 18µM
CCOc1cc(N2CCOCC2)c(OCC)cc1NC(=O)COC(=O)c1cccc2ccccc12	DT40 TDP1 CPT inconclusive
CCCC(C(=O)NC1CCCC1)N(Cc1ccc2c(c1)OCO2)C(=O)c1snc(C(N)=O)c1N (stereo not drawn)	DT40 TDP1 CPT inconclusive, IL1B secr inh -52.9, DT40 TDP1 no CPT inconclusive
Nc1ccc(N2CCOCC2)c(S(=O)(=O)Nc2cc(Cl)ccc2Cl)c1	none
N#C/C(=C\c1ccc(OCc2ccccc2)cc1)C(=O)Nc1ccc(C(=O)O)cc1	none
CCCC(C(=O)NC1CCCC1)N(Cc1ccccc1Cl)C(=O)c1snc(C(N)=O)c1N (stereo not drawn)	IL1B secr inh inconclusive, HT1080 IDH1KD tx inconclusive, HT1080NT lethal inconclusive
Cc1cc(C(=O)N2CCOCC2)c2c(C3CCCN3)noc2n1 (stereo not drawn)	none (no result: DT40 TDP1 CPT, IL1B secr inh, HT1080 IDH1KD tx, DT40 TDP1 no CPT, HT1080NT lethal)
CCCCN1C(C(=O)c2ccccc2)=C(OC(C)=O)c2ccccc2S1(=O)=O	DT40 TDP1 CPT 5.2µM, DT40 TDP1 no CPT 4.6µM, 12-LOX inh inconclusive (no result: IL1B secr inh, HT1080 IDH1KD tx, HT1080NT lethal)
O=C(O)c1ccc(OCC2CCCCC2)cc1	none (no result: DT40 TDP1 CPT, IL1B secr inh, HT1080 IDH1KD tx, DT40 TDP1 no CPT, HT1080NT lethal)
CCN(CC)C1=NC(=O)C(CC(=O)Nc2cccc(C(=O)NCCc3ccccc3OC)c2)S1 (stereo not drawn)	12-LOX inh 1.1µM (no result: DT40 TDP1 CPT, IL1B secr inh, HT1080 IDH1KD tx, DT40 TDP1 no CPT, HT1080NT lethal)
